Pf Dd2 growth: blocks in vitro growth of P. falciparum Dd2; P. falciparum Dd2 growth, SYBR Green, 72 h; Potency, µM (series often up to 28.9 µM), hits mostly inhibitors; 120,000 compounds, 4.3% hits; active means well fitted inhibition curve with a large enough effect; further: nearly all actives have a fitted effect of over 65% in size
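Readout: SYBR Green fluorescence, 485 nm excitation, 535 nm emission, after ~16 h lysis at 37C. Before that, Dd2-infected red cells (2.5% hematocrit) grew 72 h with compound, 29 uM top final concentration.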
Of the large screens only hits and unclear results are named; the others gave an inactive call. The entries come from a sample that favours hits as a whole.

O=C(NCCc1ccccc1)C1c2ccccc2C(=O)N(Cc2ccccc2)C12CCCC2 (stereo not drawn)	none
Cn1cccc1CN1CCC2CC(=O)NCCC2C1 (stereo not drawn)	none
CCc1ccc(C(=O)N2CCC3(CC2)OCC(C(=O)N2CCCC2)N3C(=O)c2cccc(C)c2)cc1 (stereo not drawn)	none
CCN(CC1CCCN(CCc2cccc(OC)c2)C1)C(=O)c1cc(C)no1 (stereo not drawn)	Pf Dd2 growth 10µM
CCCOc1ccc(C(=O)Nc2sc3c(c2C(=O)OCC)CCCCC3)cc1	none
COc1cccc(NC(=O)Nc2cc(-c3cn4cccnc4n3)ccc2C)c1	none
CC(CCc1ccccc1)NC(=O)Cn1cccc1-c1nc(-c2ccccc2)no1 (stereo not drawn)	none
CC(C)c1ccc(CC(=O)N2CCCc3ncc(C(=O)NCC(C)(C)CO)cc32)cc1	none
CCN(CC)S(=O)(=O)c1ccc(NC(=O)[C@H](CSCc2ccccc2)N2Cc3ccccc3C2=O)cc1	Pf Dd2 growth 5µM
CCc1cccc(-n2c(=O)c3cccnc3n2CC(=O)Nc2ccc(F)c(C)c2)c1	Pf Dd2 growth 1.3µM
COc1ccc(-c2cn3nc(N4CCCC(C(=O)Nc5cccc(Cl)c5C)C4)sc3n2)cc1 (stereo not drawn)	none
COc1ccc(-c2n[nH]c3c2CC(=O)N(CCOc2ccccc2)C3)cc1F	none
Cc1ccc(-c2nc3cccnc3s2)cc1NC(=O)C(C)C	none
CC1CCCN(Cc2nc3c(c(=O)n(C)c(=O)n3C)n2Cc2ccc(Cl)cc2)C1 (stereo not drawn)	none
CC(C)NC(=O)CCc1cc2n(n1)CCN(Cc1cc(=O)[nH]c(=O)[nH]1)C2	none
O=C(NCC1CCOCC1)c1cnccn1	none
Cc1ccc(CN2CCC(Cc3nnc(CO)n3-c3ccccc3)CC2)o1	none
Cc1c(CCNC(=O)c2ccc(C(C)(C)C)cc2)sc2nc(-c3ccc(F)cc3)nn12	Pf Dd2 growth 11µM
Cc1cccc(Cn2cc(S(=O)(=O)c3ccccc3)c(=O)c3cc(F)c(N4CCOCC4)cc32)c1	Pf Dd2 growth 8.91µM
O=S(=O)(NC[C@H]1OC[C@@H](NCc2ccccn2)[C@@H]1O)c1ccccc1	none
O=C(Nc1ccc2ncnc(N3CCCCC3)c2c1)c1ccsc1	none
COc1ccccc1-c1nc(C(=O)NCc2cccs2)n2ccccc12	none
COc1cccc(CN2C[C@@H](CO)[C@H](c3nc(C)no3)C2)c1OC	none
COc1ccc(-c2cc(C[C@H]3CNCC[C@H]3CC(=O)NCc3ccccc3OC)no2)cc1	Pf Dd2 growth 10µM
CC(=O)NCC(=O)N1CCCC(C(=O)Nc2cccc(-c3ccc(F)cc3)c2)C1 (stereo not drawn)	none
CC(C)NC(=O)N1CCC2(CC1)CN(C(=O)CCCN)Cc1ccccc1O2	none
Cc1noc(-c2cccc(OC3CN(S(=O)(=O)c4c(C)noc4C)C3)c2)n1	none
Cn1nccc1C(=O)NCCc1noc(-c2cccnc2)n1	none
COC(=O)c1ccc(CN2C(=O)[C@@H]3C[C@@H](O)CN3C3(CN(CC4CC4)C3)C2=O)cc1	none
CCCC(=O)N1CCc2cn(C)c3cccc(c23)C1	none
Cc1onc(C(=O)N2C[C@@H](Oc3ccccc3)C[C@H]2C(=O)NC2CC2)c1Cn1cccn1	none
COC1C(=O)N(CC2CC2)C12CCN(C(=O)C1CC1)CC2 (stereo not drawn)	none
C[C@H]1CCCN1C(=O)c1nnc(COc2cccc(C(F)(F)F)c2)n1-c1ccccc1	none
O=C(C1CCOCC1)N1CCC(c2noc(COc3ccc(F)cc3)n2)C1 (stereo not drawn)	none
Cc1sc2ccn(C)c(=O)c2c1C(=O)NCc1ccc(F)cc1Cl	none
O=C(c1ccc2c(c1)N(Cc1cccc(Cl)c1)C(=O)c1ccccc1S2=O)N1CCC(Cc2ccccc2)CC1 (stereo not drawn)	none
COc1ccc(C(=O)NC2CCN(c3cc(C(F)(F)F)nc(C)n3)CC2)cc1	Pf Dd2 growth 14.1µM
COc1cc2c(=O)c(C(=O)c3ccc(C)c(C)c3)cn(Cc3ccc(F)cc3)c2cc1OC	Pf Dd2 growth 4.47µM
CC(C)N1CCN(C(=O)CN2CC3CC(C2)[C@H]2CCCC(=O)N2C3)CC1 (stereo partly drawn)	none
CCc1ccc(NC(=O)C2CCCN2S(=O)(=O)c2cccc3nsnc23)cc1 (stereo not drawn)	none
Cc1ccc(-n2ncc(C(=O)NCCCN3CCN(C)CC3)c2C2CCN(C(=O)OC(C)(C)C)CC2)cc1	none
O=C(NC1CCN(c2cc(-c3ccc(Cl)cc3)[nH]n2)C1)c1ccc2[nH]ccc2c1 (stereo not drawn)	none
C#CCNC(=O)c1nc(-c2ccc([S+](C)(=O)[O-])cc2)c2cnccn12	none
Cc1nnc(N2CCC(C(=O)NC3CCCCC3)CC2)c2nn(-c3ccccc3)c(C)c12	none
CC(C)CCN(C1CCOCC1)C1CCN(Cc2ccc[nH]2)CC1	Pf Dd2 growth 3.2µM
CN(Cc1csc(-c2ccccc2)n1)C(=O)c1ccc(-n2cnnn2)cc1	none
O=c1c2sc3ccccc3c2n(Cc2cccc(Cl)c2)c(=O)n1Cc1ccc(F)cc1	none
O=C(N[C@@H]1CN(Cc2ccc3c(c2)CCO3)C[C@H]1CO)c1cnccn1	none
CC(=O)N1CCCC(c2[nH]ccc2C(=O)NCCc2cccs2)C1 (stereo not drawn)	none
CNC(=O)[C@@H]1C[C@H](Oc2cccnc2)CN1C(=O)c1ccc(OC)c(F)c1	none
